# Data as given in PubChem BioAssay AID1159580 (chemical genetic matrix, 2015).
# Values joined by “and” are separate entries in the source; they are usually repeats but may differ in a detail not shown here. Equal values may be shown once. About 2,000 (36%) of roughly 5,500 compounds were called active. Not shown: some 18% with an inconclusive outcome. This is one part of the list. Values without a mark were called inactive. No stated cut-off is given here; in the data, active means normalized growth mostly below about 0.91 (no sharp cut-off); inconclusive means no clear call, values can overlap the other calls; inactive means mostly above about 0.92.
# Assay: chemical genetic growth profiling, strain panel (AID 1159580);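 further: tested at 20 µM; growth read once vehicle control cultures reached saturation at 30 °C; 1 = growth at the plate median or of vehicle wells; lower values mean less growth of the strain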
# Conditions: S. cerevisiae deletion strains, growth OD
smiles,measurement,setting,value
O=C1c2ccccc2C(=O)c2ccccc21,normalized growth,"locus YAL013W, strain DEP1, active compounds read low",1
same,normalized growth,"locus YAL021C, strain ccr4, active compounds read low",0.97
same,normalized growth,"locus YAL026C, strain drs2, active compounds read low",0.969
same,normalized growth,"locus YAL030W, strain snc1, active compounds read low",0.995
same,normalized growth,"locus YBL061C, strain skt5, active compounds read low",0.986
same,normalized growth,"locus YBR009C, strain hhf1, active compounds read low",0.96
same,normalized growth,"locus YBR021W, strain FUR4, active compounds read low",1.15
same,normalized growth,"locus YBR023C, strain chs3, active compounds read low",0.982
same,normalized growth,"locus YBR171W, strain sec66, active compounds read low",0.978
same,normalized growth,"locus YBR229C, strain ROT2, active compounds read low",0.999
same,normalized growth,"locus YBR231C, strain swc5, active compounds read low",0.963
same,normalized growth,"locus YBR279W, strain paf1, active compounds read low",0.975
same,normalized growth,"locus YCL011C, strain gbp2, active compounds read low",0.989
same,normalized growth,"locus YCL016C, strain dcc1, active compounds read low",0.957
same,normalized growth,"locus YCL029C, strain bik1, active compounds read low",0.994
same,normalized growth,"locus YCL069W, strain vba3, active compounds read low",0.998
same,normalized growth,"locus YCR088W, strain abp1, active compounds read low",1.01
same,normalized growth,"locus YDL005C, strain med2, active compounds read low",0.999
same,normalized growth,"locus YDL035C, strain GPR1, active compounds read low",0.949
same,normalized growth,"locus YDL040C, strain nat1, active compounds read low",0.988
same,normalized growth,"locus YDL074C, strain BRE1, active compounds read low",0.91
same,normalized growth,"locus YDL101C, strain DUN1, active compounds read low",0.985
same,normalized growth,"locus YDL134C, strain PPH21, active compounds read low",0.995
same,normalized growth,"locus YDL185W, strain tfp1, active compounds read low",0.981
same,normalized growth,"locus YDL192W, strain arf1, active compounds read low",0.99
same,normalized growth,"locus YDR001C, strain nth1, active compounds read low",0.993
same,normalized growth,"locus YDR069C, strain doa4, active compounds read low",0.984
same,normalized growth,"locus YDR101C, strain arx1, active compounds read low",0.989
same,normalized growth,"locus YDR137W, strain rgp1, active compounds read low",0.947
same,normalized growth,"locus YDR150W, strain NUM1, active compounds read low",0.969
same,normalized growth,"locus YDR159W, strain sac3, active compounds read low",1.01
same,normalized growth,"locus YDR162C, strain NBP2, active compounds read low",0.921
same,normalized growth,"locus YDR195W, strain ref2",1.24 [resistant] (active)
same,normalized growth,"locus YDR297W, strain sur2, active compounds read low",0.993
same,normalized growth,"locus YDR318W, strain mcm21, active compounds read low",0.975
same,normalized growth,"locus YDR334W, strain swr1, active compounds read low",0.974
same,normalized growth,"locus YDR335W, strain msn5, active compounds read low",0.966
same,normalized growth,"locus YDR388W, active compounds read low",1
same,normalized growth,"locus YDR392W, strain spt3, active compounds read low",0.842
same,normalized growth,"locus YDR502C, strain sam2, active compounds read low",0.991
same,normalized growth,"locus YEL003W, strain gim4, active compounds read low",0.981
same,normalized growth,"locus YEL037C, strain rad23, active compounds read low",0.982
same,normalized growth,"locus YEL061C, strain CIN8 (second series), active compounds read low",0.991
same,normalized growth,"locus YEL061C, strain CIN8, active compounds read low",1.01
same,normalized growth,"locus YER015W, strain faa2, active compounds read low",0.957
same,normalized growth,"locus YER016W, strain bim1, active compounds read low",0.992
same,normalized growth,"locus YER110C, active compounds read low",0.986
same,normalized growth,"locus YER111C, strain swi4, active compounds read low",1
same,normalized growth,"locus YER155C, strain BEM2 (second series), active compounds read low",0.968
same,normalized growth,"locus YER155C, strain BEM2, active compounds read low",1.02
same,normalized growth,"locus YER167W, strain BCK2, active compounds read low",0.976
same,normalized growth,"locus YFR010W, strain ubp6, active compounds read low",0.982
same,normalized growth,"locus YGL078C, strain dbp3, active compounds read low",0.978
same,normalized growth,"locus YGL086W, strain mad1, active compounds read low",0.967
same,normalized growth,"locus YGL167C, strain pmr1, active compounds read low",0.963
same,normalized growth,"locus YGL173C, strain kem1, active compounds read low",0.997
same,normalized growth,"locus YGL227W, strain vid30, active compounds read low",1
same,normalized growth,"locus YGL240W, strain doc1, active compounds read low",1
same,normalized growth,"locus YGL248W, strain PDE1, active compounds read low",1.01
same,normalized growth,"locus YGL253W, strain hxk2, active compounds read low",0.968
same,normalized growth,"locus YGR078C, strain PAC10, active compounds read low",0.963
same,normalized growth,"locus YGR135W, strain pre9, active compounds read low",0.994
same,normalized growth,"locus YGR229C, strain SMI1, active compounds read low",0.854
same,normalized growth,"locus YGR252W, strain gcn5, active compounds read low",1.01
same,normalized growth,"locus YHR013C, strain ard1, active compounds read low",0.974
same,normalized growth,"locus YHR027C, strain rpn1, active compounds read low",0.965
same,normalized growth,"locus YHR030C, strain SLT2, active compounds read low",1.01 and 1.02
same,normalized growth,"locus YHR079C, strain IRE1 (second series), active compounds read low",0.994
same,normalized growth,"locus YHR079C, strain IRE1, active compounds read low",1.04
same,normalized growth,"locus YHR094C, strain hxt1, active compounds read low",0.98
same,normalized growth,"locus YHR129C, strain ARP1, active compounds read low",1
same,normalized growth,"locus YHR142W, strain chs7, active compounds read low",0.93
same,normalized growth,"locus YHR200W, strain rpn10, active compounds read low",0.988
same,normalized growth,"locus YIL066C, strain RNR3, active compounds read low",0.95
same,normalized growth,"locus YIL073C, strain SPO22, active compounds read low",0.832
same,normalized growth,"locus YIL125W, strain kgd1, active compounds read low",0.989
same,normalized growth,"locus YIR030C, strain dcg1, active compounds read low",0.998
same,normalized growth,"locus YJL092W, strain hpr5, active compounds read low",0.992
same,normalized growth,"locus YJL095W, strain BCK1 (second series), active compounds read low",1
same,normalized growth,"locus YJL095W, strain BCK1, active compounds read low",0.994 and 1.03
same,normalized growth,"locus YJL115W, strain asf1, active compounds read low",0.998
same,normalized growth,"locus YJL129C, strain trk1, active compounds read low",1.07
same,normalized growth,"locus YJL134W, strain LCB3, active compounds read low",0.988
same,normalized growth,"locus YJL154C, strain vps35, active compounds read low",1
same,normalized growth,"locus YJL164C, strain tpk1, active compounds read low",0.975
same,normalized growth,"locus YJL166W, strain qcr8, active compounds read low",1
same,normalized growth,"locus YJL168C, strain set2, active compounds read low",1
same,normalized growth,"locus YJL187C, strain SWE1 (second series), active compounds read low",0.982
same,normalized growth,"locus YJL187C, strain SWE1, active compounds read low",0.989
same,normalized growth,"locus YJR043C, strain POL32, active compounds read low",0.958
same,normalized growth,"locus YJR066W, strain TOR1, active compounds read low",0.982
